This is a sample that favours compounds with a hit; in the whole collection about 1% have one here.
TR SRC2 fluor cs: Texas Red fluorescence interference in TRb-SRC2 counter-screen; AID 1479; TRb/SRC2 Texas Red total fluorescence interference; hit rate 0.29% among 280,000; Potency, µM (series often up to 106 µM), for the others: at the top dose fluorescence change, negative = quenching; active means well fitted curve in either direction with a large enough effect; inconclusive means small, poorly fitted or top-dose-only effect; further: potency means the concentration at half of the fitted maximal effect; on the % scale 0 is the no-effect control and ±100 the full control effect
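Human TRb ligand-binding domain at 0.6 uM with 20 nM Texas Red SRC2 peptide in Tris buffer containing 1 uM T3 and 5% DMSO, incubated with compound 5 h at ambient temperature. Total fluorescence (555/632 nm) calculated as parallel + 2 × perpendicular.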
Coupling enz: inhibits coupling enzyme system, counter-screen for aldolase hits; coupling enzyme system counterscreen, AmpLite Red fluorescence; hit rate 0.67% among 290,000; activity change, negative = inhibition, % at 58.2 µM, hits read low; in the data active means activity change below about -30%; further: on the % scale 0 is the no-effect control and ±100 the full control effect
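Coupling enzymes only (glyceraldehyde-3-phosphate) + compound, at 57.5 uM final, 10 min RT; add substrate/coupling/AmpLite Red mix, 20 min RT; fluorescence ex 525/em 598 nm. Actives flag coupling-system interference.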
NPSR antag: antagonists of human neuropeptide S receptor cAMP signaling. Q6W5P4. hit rate 1% among 220,000. Potency, µM (series often up to 38.3 µM), inactives show top-dose activity change, negative = inhibition, usual class: inhibitors. CHO-NPSR cells, cAMP TR-FRET, antagonist mode. AID 1461; further: potency means the concentration at half of the fitted maximal effect; on the % scale 0 is the no-effect control and ±100 the full control effect; nearly all actives have a fitted effect of over 50% in size
Target sequence (Q6W5P4 whole entry, looked up): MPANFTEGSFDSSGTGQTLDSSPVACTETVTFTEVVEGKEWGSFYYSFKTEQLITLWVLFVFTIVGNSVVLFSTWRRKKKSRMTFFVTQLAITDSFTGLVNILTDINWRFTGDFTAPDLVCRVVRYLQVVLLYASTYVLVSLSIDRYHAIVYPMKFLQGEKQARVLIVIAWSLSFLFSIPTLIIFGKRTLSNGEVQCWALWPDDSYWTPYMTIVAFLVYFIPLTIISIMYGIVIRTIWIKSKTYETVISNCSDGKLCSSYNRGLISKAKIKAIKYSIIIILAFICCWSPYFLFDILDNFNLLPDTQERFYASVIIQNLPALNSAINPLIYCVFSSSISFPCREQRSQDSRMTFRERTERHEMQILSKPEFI
TCR activator: activators of T cell receptors | primary human leukocytes, anti-CD3, IL-2 HTRF, 48 h | Potency, µM (top dose mostly 9.22 µM), for the others: top-dose activation of IL-2 secretion, usual class: activators | 330,000 tested, under 10 active; further: % of control where 0% means no effect
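Primary human leukocytes incubated 48 hr with anti-CD3 beads plus compound, without co-stimulation. Secreted IL-2 measured by HTRF (europium cryptate/d2 anti-IL-2 pair, 320 nm excitation, 665 nm emission).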
TSHR antagonist: antagonists of human thyroid stimulating hormone receptor; activity change, negative = inhibition, % at 11.5 µM; AID 504810; TSHR-expressing cells, TSH-stimulated cAMP HTRF, 2 h; active compounds read low; hit rate 0.2% among 330,000; P16473;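 active means activity change below a set negative limit, meaning inhibition stronger than a set level, cut at about -70% in these data; inconclusive means activity change between two set negative limits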; further: on the % scale 0 is the no-effect control and ±100 the full control effect
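Read-out is FRET at 665 nm (cryptate excitation 337 nm) from a cryptate-tagged anti-cAMP antibody, competed by cell cAMP against cAMP-d2. Compounds are tested on freshly harvested TSHR cells challenged with 4nM TSH (EC80) for 2 hours at 37 deg C.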
TRb SRC2 PPI: TRbeta-SRC2 interaction inhibition; Potency, µM (top dose mostly 106 µM), for the others: at the highest dose activity change, negative = inhibition, actives largely listed as inhibitors; P10828; hit rate 0.065% among 280,000; AID 1469; TRbeta-SRC2 peptide binding, fluorescence polarization; receptor liganded with 1 µM T3;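 further: potency means the concentration at half of the fitted maximal effect; plate controls were bound peptide for no effect and peptide without receptor for full effect; nearly all actives have a fitted effect of over 50% in size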
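Human TRb ligand-binding domain (0.6 uM) is mixed with 20 nM Texas Red SRC2 peptide and 1 uM T3; after compound addition and 5 hr at ambient temperature, polarization is measured and normalized to unbound and bound controls.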
Starred values were filed as active, the others as inactive; ? = inconclusive; nt = no result given; ! = a repeat was not active; [ ] = remark or other dose. Unless noted, the call rests on the fitted dose curve; in most records, active means well fitted curve in the direction sought with a large enough effect; inconclusive means small, poorly fitted or top-dose-only effect, or another doubt; inactive means no such curve, though single readings can be large; an effect the other way counts as inactive or inconclusive.

SMILES | TR SRC2 fluor cs | Coupling enz | NPSR antag | TCR activator | TSHR antagonist | TRb SRC2 PPI
CCc1ccc(-n2c(N3CCN(c4cccc(Cl)c4)CC3)nc3ccccc3c2=O)cc1 | 0% | nt | nt | nt | nt | 0%
CCCC1(C)C(C#N)(C#N)C1(C#N)C#N | nt | nt | nt | nt | -24 | nt
CCOC(=O)c1c(C)oc2nc(C)nc(N3CCN(c4cccc(C)c4C)CC3)c12 | -7% | nt | nt | nt | nt | 1%
O=S(=O)(Nc1ccc(Cl)cc1NS(=O)(=O)c1ccccc1)c1ccccc1 | nt | nt | nt | 5% | nt | nt
CC(C)C1Cc2c(sc3[nH]c(=S)n(Cc4ccccc4)c(=O)c23)CO1 (configuration not stated) | 0% | 4 | 10µM* | -5% | -5 | -12%
CCOC(=O)c1cnc(-c2cccc(OC)c2)[nH]c1=O | -1% | -33* | -3%[46.1 µM] | 2% | -5 | 3%
CCN(CC)CCNc1cc(C)nc2c1C(=O)C(=O)C=C2N1CCCCC1 | -1% | -64* | -34% | 3% | -7 | -4%
COc1ccc(N2CCN(C(=O)[C@H](C)NC(=O)c3ccccc3Cl)CC2)cc1 | nt | 0 | nt | 3% | -99* | nt
CC(C)CCCCCCc1ccc(OCCOCCO)cc1 | 2%[201 µM] | nt | nt | nt | nt | 6%[201 µM]
COc1ccc(NC(=S)NC(NC(=O)c2cccc(C)c2)C(Cl)(Cl)Cl)c([N+](=O)[O-])c1 (configuration not stated) | -2% | 1 | ? | 1%[46.1 µM] | -3 | -19%
CCOc1cc(/C=C2/C(=O)ON=C2C)ccc1OCc1ccccc1F | -1% | 4 | 16µM* | 0% | 14 | -17%
CS(=O)(=O)c1ccc(-c2csc(N3CCC(C(N)=O)CC3)n2)cc1 | nt | nt | nt | nt | 26 | nt
Cc1cc(OCCn2cc(C(=O)c3cccs3)c3ccccc32)ccc1Cl | 6% | nt | nt | nt | nt | -6%
COC(=O)c1ccc2c(c1)C(C)(C)C(/C=C/c1ccc(OC)c(OC)c1OC)=[N+]2C | ? | nt | 10µM* | 2% | -23 | ?
COc1ccc(NC(=O)c2c(NCc3ccc(C)o3)sc3c2CCCCC3)c(OC)c1 | 112µM*[quencher] | nt | nt | nt | nt | -25%
CCOC(=O)c1ccc(NC(=O)CSc2cc(-c3ccccc3)nc(C)n2)cc1 | -42% | nt | nt | nt | nt | -4%
CC1(C)CC(=O)c2c(oc3cc(O)c(O)cc23)C1 | -5% | -62*! | -7%[46.1 µM] | 1% | 2 | 9%
COc1ccc(CN2CCC(N(CCc3ccccc3)Cc3ccccc3)CC2)c(OC)c1 | -1% | 0 | 7.9µM* | 1% | 6 | -5%
CC[n+]1c(/C=C/N(C)c2ccccc2)oc2ccc(Cl)cc21 | 2% | -32* | 21% | 0%[46.1 µM] | -18 | 9%
COc1cc(C(=O)NCCNC(=O)c2cnccn2)cc(OC)c1OC | nt | 0 | nt | -7% | -82* | nt
O=C(Nc1ccc(F)cc1)Nc1cc(OCC(F)(F)F)cc(OCC(F)(F)F)c1 | 11% | 0 | 13µM* | -6%[46.1 µM] | -37 | 5%
O=C(O)CSc1cc(NS(=O)(=O)c2ccc(Cl)cc2)c2ccccc2c1O | nt | -53* | nt | 5% | -6 | nt
CN1/C(=C/c2cc[n+](C)c3ccccc23)C=Cc2ccccc21 | 0% | -26 | ? | 3% | -31 | 4%
Cc1cc(C)c(NC(=O)Cn2nnc(-c3nc(-c4ccncc4)no3)c2N)c(C)c1 | 0% | nt | nt | nt | nt | 3%
Cc1cc(C)cc(NC(=O)c2ccc3c(c2)nnn3C2CCCC2)c1 | 0% | nt | nt | nt | nt | 4%
SMILES | TR SRC2 fluor cs | Coupling enz | NPSR antag | TCR activator | TSHR antagonist | TRb SRC2 PPI
CCOC(=O)c1[nH]c2ccccc2c1NC(=O)c1cc(OC)cc(OC)c1 | -3% | nt | nt | nt | nt | 1%
S=C(Nc1ccc2nsnc2c1)NC1CCCCC1 | -5% | -67* | -50% | ? | 32 | -11%
CCN(CC)S(=O)(=O)c1ccc(C(=O)NCc2ccc3c(c2)cc(C)n3C)cc1 | 45µM*[fluorescent] | 1 | ? | 1% | 4 | 40µM*
CC(C)(C)C(=O)N1CCN(c2ccc([N+](=O)[O-])cc2-n2cccc2)CC1 | 0% | 2 | -58% | 1% | -11 | 2%
CCOC(=O)C1=C(Cc2ccc(OC)cc2)C(=O)c2ccccc2C1=O | -4% | -56* | ? | 9% | -30 | -6%
CCN1CCN(CCCNC(=O)c2cc3c(s2)-c2ccccc2OC3)CC1 | ? | -1 | nt | 3% | -2 | -4%
O=C(NCc1cccc(F)c1)c1ccc(NC(=O)c2nsc3ccccc23)cc1 | -1% | nt | nt | nt | nt | -2%
CC(=O)C(C(C)=O)C1(O)C(=O)c2ccccc2C1=O | -1% | -30* | 27% | 0%[46.1 µM] | 19 | ?
Cc1ccn2c(=O)c(C(=O)NC(C)c3ccccc3)c(O)nc2c1 (configuration not stated) | 3% | nt | nt | nt | nt | -5%
Oc1ccc(/C=N/NC(=S)Nc2cccnc2)c(O)c1O | ? | -63* | -9% | -1% | -2 | -4%
CCC(C)Sc1cccc(-c2nc3ccc(C)cn3c2NCc2ccccc2)c1 (configuration not stated) | nt | nt | nt | -2% | -79* | nt
COc1cccc(NC(=O)c2sc3nc(C)c(C(=O)Nc4ccc(C)cc4C)c(-c4ccc(Br)cc4)c3c2N)c1 | -2% | nt | nt | nt | nt | -4%
CCCCCSc1nc2sc3c(c2c(=O)n1-c1ccccc1)CCN(C(C)=O)C3 | 0.018µM*[quencher] | nt | nt | nt | nt | -28%[53 µM]
COc1ccccc1NC(=S)Nc1cccc2cnccc12 | 3% | -19 | 23% | 4%[46.1 µM] | -2 | -16%
CC(=O)Nc1ccc(S(=O)(=O)Nc2cccc(-c3nc4cc(C)ccc4o3)c2)cc1 | nt | nt | nt | -1% | nt | nt
Cc1ccc(Cl)cc1NC1=C/C(=N\S(=O)(=O)c2cccs2)c2ccccc2C1=O | 4% | -46* | ? | -1% | -76* | -22%
CCc1ccc2c(c1)/C(=C/C(=O)c1cccs1)C(=O)N2 | 0% | -7 | 10µM* | -2% | -31 | -3%
CC(=O)N1CCc2cc(Br)cc(S(=O)(=O)N3CCC(C(=O)O)CC3)c21 | nt | 11 | nt | 5% | -106* | nt
CC(=O)Nc1ccc(NC(=O)C(c2ccccc2)N2Cc3ccccc3C2=O)cc1 (configuration not stated) | 100µM*[quencher] | nt | nt | nt | nt | -17%
CCCCCCCC/C=C\CCCCCCCCO | 0%[201 µM] | nt | nt | nt | nt | 11%[201 µM]
CC(=O)c1ccc(NC(=S)NCCc2ccc(S(N)(=O)=O)cc2)cc1 | -2% | 3 | 0% | 0% | -1 | -2%
S=C(Nc1ccccc1)c1ccccn1 | -3% | -15 | 4µM* | 6% | -1 | 0%
O=C1C=C(N2CCN(c3ccccn3)CC2)C(=O)c2c(O)ccc(O)c21 | nt | nt | nt | 6% | nt | nt

Screens: PubChem BioAssay, National Center for Advancing Translational Sciences (NCATS)
